A short description of experiment [1]: Nuclear factor erythroid 2-related factor 2/antioxidant responsive element (Nrf2/ARE) small molecule agonists: qHTS cell viability counter screen in human keratinocytes (AID 1919968; active = well fitted curve in the direction sought with a large enough effect in the repeat runs; an effect the other way counts as inactive or inconclusive; also: nearly all actives have a fitted effect of over 55% in size; also: potency is read from the fitted curve at half-maximal effect). The gist of the method:
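Measured as CellTiter-Fluor fluorescence, this readout tracks cytotoxicity in the same wells as the ARE-luciferase screen. HaCaT reporter cells (1,500/well) received compounds after a 5 h pre-incubation and were exposed for 23 h.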
(In general: qHTS replaces the single test concentration by a dilution series.)

For experiment [2], the target named is Gonadotropin-releasing hormone receptor (Homo sapiens) (UniProt P30968). Put plainly: Human gonadotropin-releasing hormone receptor (GnRHR) small molecule agonists, calcium flux assay in GnRHR-HEK293 cells (AID 1920063). Also: nearly all actives have a fitted effect of over 35% in size. Also: potency is read from the fitted curve at half-maximal effect. An outline of the steps:
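Fluorescence kinetics (480 nm excitation, 540 nm emission; 3 min, 1 s steps) report calcium mobilisation in human GnRHR-HEK293 cells in agonist mode. Dye incubation: 1 h, 37 C.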
For orientation: Calcium assays in cells follow changes in intracellular calcium, usually with a dye or a luminescent sensor.

Experiment [3] addresses KiSS-1 receptor (Homo sapiens) (UniProt Q969F8). Put plainly: Human kisspeptin (KISS1R) small molecule agonists, calcium flux assay in KISS1R-HEK293 cells (AID 1920064; active = well fitted curve in the direction sought with a large enough effect in the repeat runs; an effect the other way counts as inactive or inconclusive). The gist of the method:
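Measures KISS1R agonism through calcium-sensitive dye fluorescence in stably transfected HEK293 cells, read for 3 min after pin-tool compound delivery; 15-point titrations in triplicate.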

A short description of experiment [4]: G protein-coupled receptor (GPCR) small molecule agonists, calcium flux assay: HEK293 wild type cell line counter screen (AID 1920065). The gist of the method:
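Readout: fluorescence at 480 nm excitation/540 nm emission, sampled at 1 s intervals for 3 min. Cells had been cultured 18 h, then dye-loaded 1 h at 37 C before compound or ATP addition.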

Experiment [5] is described as follows: p53 small molecule agonists, cell-based qHTS assay with human liver microsomes (AID 1963577).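 Also: p53 response element beta-lactamase reporter cells with liver microsomes plus NADPH.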 The gist of the method: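 HLM-supplemented p53RE-bla reporter assay: 16 h compound exposure at 37 C, microsomes and NADPH each 0.5 mg/mL final, read by fluorescence intensity.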
Experiment [6] can be described thus: p53 small molecule agonists, cell-based qHTS assay with rat liver microsomes (AID 1963578). The gist of the method:
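Quantitative HTS of the Tox21 10K library: p53RE-bla cells, rat liver microsomes plus NADPH at 0.5 mg/mL final each, 16 h at 37 C, beta-lactamase fluorescence detection.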

The nature of experiment [7]: p53 small molecule agonists, cell-based qHTS assay with human liver microsomes: qHTS cell viability counter screen (AID 1963579). Also: nearly all actives have a fitted effect of over 45% in size. An outline of the steps:
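Viability of p53RE-bla cells is measured as CellTiter-Glo luminescence following a 16 h, 37 C incubation with compound, liver microsomes from human donors and NADPH.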

Experiment [8] can be described thus: p53 small molecule agonists, cell-based qHTS assay with rat liver microsomes: qHTS cell viability counter screen (AID 1963580). Also: nearly all actives have a fitted effect of over 45% in size. An outline of the steps:
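HCT-116 p53RE-bla, 4,000 cells/well, 5 h pre-incubation; cpd + rat liver microsomes 0.5 mg/mL + NADPH 0.5 mg/mL (final); 16 h, 37 C; CellTiter-Glo, 30 min RT; luminescence.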

Experiment [9] in a line: p53 small molecule agonists, cell-based qHTS assay (AID 1963582; active = well fitted activation curve with a large enough effect in the signal ratio in the repeat runs, not every such curve was filed as active; the % refers to the signal ratio). An outline of the steps:
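Compounds are pin-transferred in DMSO onto p53RE-bla cells and incubated 16 h at 37 C. The B/G FRET beta-lactamase substrate is then applied for 2 h at RT and fluorescence recorded.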

Experiment [10] addresses 5-hydroxytryptamine receptor 2A (Homo sapiens) (UniProt P28223). Put plainly: 5-hydroxytryptamine receptor 2A (HTR2A) small molecule agonists, cell-based qHTS assay (AID 1963587). Also: nearly all actives have a fitted effect of over 30% in size. An outline of the steps:
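Kinetic calcium-flux fluorescence (2 min, 1 sec intervals) after compound addition in agonist mode. HTR2A-CHO cells were cultured 18 h, then dye-loaded 1 h at 37 C.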

In experiment [11] the target is Muscarinic acetylcholine receptor M1 (Homo sapiens) (UniProt P11229). Put plainly: Cholinergic receptor muscarinic 1 (CHRM1) small molecule antagonists, cell-based qHTS assay (AID 1963588). Also: nearly all actives have a fitted effect of over 40% in size. The gist of the method: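 CHRM1-CHO calcium-flux assay, antagonist mode. Cells were seeded 18 h, dye-loaded 1 h at 37 C and given compound for 5 min at RT, then acetylcholine was added at 50nM. FDSS fluorescence was read 3 min; 15 concentrations, three runs.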
Sequence of Muscarinic acetylcholine receptor M1 (Homo sapiens) (P11229 whole entry, looked up): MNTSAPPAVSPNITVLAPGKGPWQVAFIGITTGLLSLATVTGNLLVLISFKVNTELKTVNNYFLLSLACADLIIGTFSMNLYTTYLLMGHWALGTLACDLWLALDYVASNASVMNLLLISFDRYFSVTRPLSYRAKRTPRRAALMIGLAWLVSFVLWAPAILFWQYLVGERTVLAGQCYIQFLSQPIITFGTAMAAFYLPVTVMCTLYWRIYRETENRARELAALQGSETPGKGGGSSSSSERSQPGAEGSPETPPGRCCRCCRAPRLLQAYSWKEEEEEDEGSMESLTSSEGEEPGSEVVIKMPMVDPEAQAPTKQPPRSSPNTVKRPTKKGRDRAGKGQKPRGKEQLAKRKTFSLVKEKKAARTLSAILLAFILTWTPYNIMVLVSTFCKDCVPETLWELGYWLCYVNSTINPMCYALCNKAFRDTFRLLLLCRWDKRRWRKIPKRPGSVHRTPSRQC

For experiment [12] the target is unchanged. Put plainly: Cholinergic receptor muscarinic 1 (CHRM1) small molecule agonists, cell-based qHTS assay (AID 1963589). Also: nearly all actives have a fitted effect of over 35% in size. The gist of the method: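 Each compound was tested at 15 concentrations across three independent runs on dye-loaded CHO cells stably expressing human CHRM1, reading intracellular calcium fluorescence kinetically at 1 sec intervals.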
The nature of experiment [13]: cAMP Responsive Elements (CRE) small molecule agonists, cell-based qHTS assay (AID 1963590). The gist of the method: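 Cell line: CRE-bla HEK 293T; medium DMEM/10% dialyzed FBS/0.1 mM NEAA/1 mM pyruvate/25 mM HEPES; 3 h compound exposure; beta-lactamase FRET readout after 2 h substrate loading at RT.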
Experiment [14] is described as follows: cAMP Responsive Elements (CRE) small molecule antagonists, cell-based qHTS assay (AID 1963591; active = well fitted inhibition curve with a large enough effect in the signal ratio in the repeat runs, not every such curve was filed as active; the % refers to the signal ratio). The gist of the method: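 Inhibition of NKH477-driven (0.25 uM final) CRE-beta-lactamase signal in HEK293T cells, 3 h compound exposure at 37 °C, detected by FRET substrate fluorescence.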
In experiment [15] the target is Beta-2 adrenergic receptor (Homo sapiens) (UniProt P07550). Put plainly: Adrenergic beta2 receptor (ADRB2) small molecule antagonists, cell-based qHTS assay (AID 1963592). Also: series mostly up to about 92 µM; nearly all actives have a fitted effect of over 50% in size. An outline of the steps:
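Cells (CHO, stable ADRB2 overexpression) incubated 18-20hr at 37C; compounds added from DMSO; agonist mix (1nM isoproterenol, 100uM IBMX, 25uM Ro-20-1724) added; 0.5hr RT; d2-cAMP and anti-cAMP-cryptate added; 1hr RT; 665/615 nm read.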

The target in experiment [16] is D(2) dopamine receptor (Homo sapiens) (UniProt P14416). Put plainly: Dopamine D2 receptor (DRD2) small molecule agonists, cell-based qHTS assay (AID 1963594). Also: nearly all actives have a fitted effect of over 35% in size. Also: potency is read from the fitted curve at half-maximal effect. The gist of the method: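 cAMP accumulation in DRD2-HEK293 cells measured by HTRF after 1 h detection; compounds added 10 min before NKH477 (200nM […]) forskolin-analogue stimulation, 30 min at room temperature, with Ro20-1724 present at 0.1 mM final.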
Sequence of D(2) dopamine receptor (Homo sapiens) (P14416 whole entry, looked up): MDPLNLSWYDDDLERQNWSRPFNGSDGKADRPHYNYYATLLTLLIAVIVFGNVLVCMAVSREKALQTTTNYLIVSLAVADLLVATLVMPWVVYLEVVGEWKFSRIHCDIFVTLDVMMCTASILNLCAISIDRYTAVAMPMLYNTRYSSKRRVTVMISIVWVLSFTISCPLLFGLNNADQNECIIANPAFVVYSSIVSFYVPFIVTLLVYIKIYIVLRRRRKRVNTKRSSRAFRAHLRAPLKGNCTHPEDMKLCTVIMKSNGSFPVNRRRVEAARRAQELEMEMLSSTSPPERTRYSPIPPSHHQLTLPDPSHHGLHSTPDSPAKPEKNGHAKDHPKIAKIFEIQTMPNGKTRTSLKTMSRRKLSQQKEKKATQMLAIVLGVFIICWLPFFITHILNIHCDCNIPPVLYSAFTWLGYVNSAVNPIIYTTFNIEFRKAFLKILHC

For experiment [17] the target is unchanged. As to the kind of experiment: Dopamine D2 receptor (DRD2) small molecule antagonists, cell-based qHTS assay (AID 1963595; active = well fitted inhibition curve with a large enough effect in the signal ratio in the repeat runs, with a control signal flat; the % refers to the signal ratio). The gist of the method:
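Human DRD2 antagonist qHTS measuring cAMP by HTRF. The cells are exposed to compound for 10 min, then to NKH477 (200 nM) and quinpirole (12 nM) for 30 min at RT, with Ro20-1724 (0.1 mM) present throughout.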

Experiment [18] deals with Beta-2 adrenergic receptor (Homo sapiens) (UniProt P07550). Put plainly: Adrenergic beta2 receptor (ADRB2) small molecule agonists, cell-based qHTS assay (AID 1963593).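 Also: CHO cells stably overexpressing human ADRB2.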 An outline of the steps:
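CHO cells stably over-expressing ADRB2 were plated overnight at 37C, then dosed with compounds plus a stimulation mix containing 100uM IBMX and 25uM Ro-20-1724 for 0.5hr at room temperature. cAMP was measured by HTRF competition, 1hr.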

Experiment [19] can be described thus: p53 small molecule agonists, cell-based qHTS assay: qHTS cell viability counter screen (AID 1963581). Also: nearly all actives have a fitted effect of over 45% in size. The gist of the method:
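In the same plates used for the p53 bla reporter, HCT-116 cells given compounds for 16 h at 37 C received CellTiter-Glo; luminescence was recorded 30 min later at room temperature.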

Experiment [20] addresses 5-hydroxytryptamine receptor 2A (Homo sapiens) (UniProt P28223). Put plainly: 5-hydroxytryptamine receptor 2A (HTR2A) small molecule antagonists, cell-based qHTS assay (AID 1963586). Also: nearly all actives have a fitted effect of over 45% in size. An outline of the steps:
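Antagonist-mode intracellular calcium assay: DOI (4 nM) added after 5 min compound pre-incubation at room temperature to dye-loaded HTR2A-CHO cells. Fluorescence followed for 3 min, sampled every second.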

Molecules are shown by their SMILES. Values without a mark were called inactive. Inconclusive results are not listed. The source made the active and inactive calls. Unless noted, calls follow the shape of the full dose curve.

Sequence of Gonadotropin-releasing hormone receptor (Homo sapiens) (P30968 whole entry, looked up): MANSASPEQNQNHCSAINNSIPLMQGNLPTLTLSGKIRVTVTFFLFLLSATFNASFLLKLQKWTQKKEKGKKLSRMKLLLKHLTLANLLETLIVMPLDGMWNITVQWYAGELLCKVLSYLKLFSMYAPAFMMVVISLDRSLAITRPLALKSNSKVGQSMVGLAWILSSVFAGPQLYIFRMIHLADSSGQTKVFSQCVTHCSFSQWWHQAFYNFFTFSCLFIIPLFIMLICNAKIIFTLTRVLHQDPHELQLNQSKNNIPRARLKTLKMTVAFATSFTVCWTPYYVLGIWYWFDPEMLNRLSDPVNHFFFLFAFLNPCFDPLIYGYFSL
Sequence of 5-hydroxytryptamine receptor 2A (Homo sapiens) (P28223 whole entry, looked up): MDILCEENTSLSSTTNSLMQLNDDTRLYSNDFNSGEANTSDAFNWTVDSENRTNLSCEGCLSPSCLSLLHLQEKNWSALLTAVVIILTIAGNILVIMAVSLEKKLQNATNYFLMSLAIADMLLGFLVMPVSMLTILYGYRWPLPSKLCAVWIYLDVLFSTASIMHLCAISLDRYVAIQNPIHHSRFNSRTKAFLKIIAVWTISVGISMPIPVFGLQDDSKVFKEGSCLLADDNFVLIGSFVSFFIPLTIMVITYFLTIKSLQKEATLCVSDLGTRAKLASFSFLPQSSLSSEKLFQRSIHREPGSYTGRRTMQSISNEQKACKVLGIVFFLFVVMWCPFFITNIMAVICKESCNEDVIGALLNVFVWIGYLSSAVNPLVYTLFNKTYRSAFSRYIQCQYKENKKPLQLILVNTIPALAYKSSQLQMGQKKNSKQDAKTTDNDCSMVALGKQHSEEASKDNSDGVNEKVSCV
Sequence of Beta-2 adrenergic receptor (Homo sapiens) (P07550 whole entry, looked up): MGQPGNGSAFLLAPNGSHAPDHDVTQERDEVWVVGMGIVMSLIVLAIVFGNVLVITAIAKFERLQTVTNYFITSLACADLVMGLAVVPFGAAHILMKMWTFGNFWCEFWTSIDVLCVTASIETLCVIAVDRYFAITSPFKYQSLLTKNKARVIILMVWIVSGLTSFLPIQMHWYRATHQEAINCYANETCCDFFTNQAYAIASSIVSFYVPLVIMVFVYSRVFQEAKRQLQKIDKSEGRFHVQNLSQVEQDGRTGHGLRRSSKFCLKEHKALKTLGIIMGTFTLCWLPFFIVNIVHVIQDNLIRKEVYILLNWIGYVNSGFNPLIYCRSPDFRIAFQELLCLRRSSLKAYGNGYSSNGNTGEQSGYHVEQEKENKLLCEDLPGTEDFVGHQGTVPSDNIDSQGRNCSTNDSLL
Sequence of KiSS-1 receptor (Homo sapiens) (Q969F8 whole entry, looked up): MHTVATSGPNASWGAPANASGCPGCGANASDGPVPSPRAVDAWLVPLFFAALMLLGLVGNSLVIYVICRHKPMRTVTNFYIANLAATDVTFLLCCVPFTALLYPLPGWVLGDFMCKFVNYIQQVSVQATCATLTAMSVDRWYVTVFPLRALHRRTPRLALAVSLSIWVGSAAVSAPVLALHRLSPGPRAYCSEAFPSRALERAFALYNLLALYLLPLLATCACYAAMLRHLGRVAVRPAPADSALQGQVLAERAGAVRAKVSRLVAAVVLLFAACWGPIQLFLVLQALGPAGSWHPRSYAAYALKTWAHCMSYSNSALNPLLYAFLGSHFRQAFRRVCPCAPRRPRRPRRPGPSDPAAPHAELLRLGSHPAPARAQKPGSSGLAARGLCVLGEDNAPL

As to `NC1=NCC2c3ccccc3Cc3ccccc3N12` (stereo not given), the Potency entry in [1], in [2], in experiment [3], in experiment [4], in experiment [5] and in experiment [6] was “inactive” in each case. For the same molecule, the Potency result in experiment [7], in experiment [8], in experiment [9], in experiment [10], in experiment [11] and in experiment [12] was “inactive” in each case. Moreover, the Potency result in experiment [13], in experiment [14], in experiment [15] and in [17] was “inactive” in each case. For the same molecule, in [16], the Potency is 4.92 µM (active).

Regarding `CS(=O)(=O)Nc1ccc([N+](=O)[O-])cc1Oc1ccccc1`, the Potency result in [1], in [2], in [3], in experiment [4], in experiment [5] and in experiment [6] was “inactive” in each case. Further, the Potency result in [7], in experiment [8], in experiment [9], in experiment [13], in [15] and in experiment [18] was “inactive” throughout. For the same molecule, the Potency entry in [16] and in experiment [17] was “inactive” throughout.

On to `OCCOCC#CCOCCO`, for which the Potency entry in experiment [1], in experiment [2], in [3], in experiment [4], in experiment [5] and in experiment [6] was “inactive” in each case. The Potency entry in experiment [7], in experiment [19], in experiment [9], in experiment [20], in [10] and in experiment [11] was “inactive” throughout. In addition, the Potency result in experiment [12], in [13], in experiment [15], in experiment [16] and in experiment [17] was “inactive” each time.

With `CNCCC(Oc1ccc(C(F)(F)F)cc1)c1ccccc1` (stereo not given), the Potency is 26.9 µM (active) in experiment [1] and 38.4 µM (active) in experiment [2]. Further, the Potency entry in [3], in [4], in [5], in experiment [6], in experiment [7] and in experiment [8] was “inactive” throughout. Also, the Potency result in [19], in experiment [9], in [13], in [14], in experiment [15] and in [16] was “inactive” each time.

Take `O=C(Nc1ccc(Oc2ccc(Cl)cc2)c(Cl)c1)c1cc(I)cc(I)c1O`: in [1], the Potency was 26.6 µM (active). Moreover, the Potency result in experiment [2], in experiment [3], in experiment [4], in experiment [5], in experiment [6] and in [7] was “inactive” each time. Moreover, the Potency result in [8], in [20], in experiment [10], in [11], in [12] and in experiment [14] was “inactive” each time. In addition, the Potency entry in experiment [15], in [16] and in [17] was “inactive” each time.

Regarding `C[C@@H](N)C(=O)O`, the Potency entry in experiment [1], in [2], in experiment [3], in experiment [4], in experiment [5] and in [6] was “inactive” in each case. Besides, the Potency entry in experiment [7], in experiment [8], in experiment [19], in experiment [9], in experiment [12] and in experiment [13] was “inactive” in each case. For the same molecule, the Potency result in [14], in experiment [15], in [18] and in experiment [16] was “inactive” in each case.

For the molecule `CN(C)CC/C=C1\c2ccccc2COc2ccccc21`, the Potency result in experiment [1], in [2], in [3], in [4], in experiment [5] and in experiment [6] was “inactive” in each case. Also, the Potency entry in experiment [7], in experiment [8], in experiment [19], in experiment [14], in [16] and in experiment [17] was “inactive” in each case.

In the case of `O=C(O)c1ccccc1C(=O)OCc1ccccc1`, the Potency entry in [1], in [2], in [3], in [4], in experiment [5] and in experiment [6] was “inactive” in each case. For the same molecule, the Potency entry in experiment [7], in [8], in experiment [19], in [9], in experiment [11] and in experiment [12] was “inactive” each time. Also, the Potency entry in experiment [14], in [15], in [16] and in [17] was “inactive” in each case.

As for `C=C[Si](OCC)(OCC)OCC`, the Potency result in [1], in [2], in experiment [3], in [4], in [5] and in [6] was “inactive” in each case. In addition, the Potency entry in experiment [7], in experiment [8], in experiment [19], in experiment [20], in experiment [10] and in experiment [11] was “inactive” each time. Also, the Potency entry in experiment [12], in [13], in experiment [14], in experiment [15], in experiment [16] and in [17] was “inactive” in each case.

The record behind these values is PubChem BioAssay (Tox21).
